Screens: PubChem BioAssay, National Center for Advancing Translational Sciences (NCATS)
Sampled rows, rich in hits. Any-hit rate of the full collection: about 9.5%.
Pf growth 48h: Primary qHTS for delayed death inhibitors of the malarial parasite plastid, 48 hour incubation; P. falciparum luciferase growth in erythrocytes, 48 h; Potency, µM (doses to about 28.7 µM), for inactives: at the top dose activity change, negative = inhibition, actives largely listed as inhibitors; actives 5.9% (n = 310,000); active means well fitted inhibition curve with a large enough effect; inconclusive means small, poorly fitted or top-dose-only effect, or another doubt; inactive means no such curve, though single readings can be large or run the other way; further: on the % scale 0 is the no-effect control and ±100 the full control effect
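Compounds are pin-transferred into medium, infected erythrocytes (2% hematocrit, 0.1% parasitemia final) are added, and plates sit one parasite generation at 37 C in 5% CO2. Detection reagent is then added and luminescence measured.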
SARS PLpro yeast: qHTS of Yeast-based Assay for SARS-CoV PLP | S. cerevisiae expressing SARS-CoV PLpro, growth rescue | Potency, µM (top dose mostly 32.9 µM), for inactives: top-dose activity, positive = growth rescue, hits mostly activators | actives 0.19% (n = 330,000) | AID 485353, 2010; further: 0% is about no effect; nearly all actives have a fitted effect of over 55% in size
RE007 growth inh: qHTS Assay for Inhibitors of the HIV-1 protein Vpr; Potency, µM (doses to about 92.2 µM), for the others: top-dose activity change, negative = less growth, hits mostly inhibitors; S. pombe RE007 Vpr strain, BacTiter-Glo ATP luminescence, 24 h; actives 0.21% (n = 360,000); active means well fitted falling curve with a large enough effect; inconclusive means small, poorly fitted or top-dose-only effect; inactive means no such curve, though single readings can be large or run the other way; further: on the % scale 0 is the no-effect control and ±100 the full control effect; nearly all actives have a fitted effect of over 50% in size
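Fission yeast RE007 carrying one integrated HIV-1 vpr copy, seeded at OD 0.01 in PMG+AL medium with 23 nL pinned compound. Grown 24 h at 30 degrees; viability read by BacTiter-Glo luminescence after 5 min.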
NS1 function inh: qHTS Assay for Inhibitors of Influenza NS1 Protein Function. Potency, µM (doses to about 46.1 µM), without a hit: at the highest dose activity, positive = more growth. actives 0.4% (n = 270,000). AID 2326, 2010; further: actives are rising curves; nearly all actives have a fitted effect of over 50% in size
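Read-out: OD600 growth recovery of NS1-expressing budding yeast. Cells grown overnight at 30C in -URA glucose medium, washed, resuspended and diluted 1:100 in 2% galactose assay medium, pH 6.0. Same strain lacking NS1 served as positive control.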
Pf growth 96h: Primary qHTS for delayed death inhibitors of the malarial parasite plastid, 96 hour incubation; P. falciparum luciferase reporter growth, 96 h; Potency, µM (series often up to 28.7 µM), without a hit: at the highest dose activity change, negative = inhibition, usual class: inhibitors; actives 6.9% (n = 320,000); AID 504834, 2011; active means well fitted inhibition curve with a large enough effect; inconclusive means small, poorly fitted or top-dose-only effect, or another doubt; inactive means no such curve, though single readings can be large or run the other way; further: on the % scale 0 is the no-effect control and ±100 the full control effect
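Plates of compound plus infected erythrocytes (2% hematocrit, 0.05% parasitemia final) incubate 96 hours, 37 C, 5% CO2. Detection reagent added; reduced luminescence from the parasites' luciferase reporter flags inhibition.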
Numbers without * were called inactive; ? = inconclusive; · = not tested or not shown; [ ] = remark or other dose. Unless noted, the call rests on the fitted dose curve. Potency means the concentration at half of the fitted maximal effect.

SMILES	Pf growth 48h	SARS PLpro yeast	RE007 growth inh	NS1 function inh	Pf growth 96h
CC/C(=N\OC(=O)c1ccc(OC(C)C)cc1)c1ccc(C)cc1	·	-16%	29%	-76%	15µM*
COc1ccc(NC(=O)CSc2nc(N)c(NC(=O)c3ccccc3F)c(=O)[nH]2)cc1	22%	1%	-7%	11%	67%
C=CCn1c(SCc2cc(C(C)=O)ccc2OCC)nc2ccccc2c1=O	?	-7%	5%	24%	5.9µM*
O=C(Nc1ccc(-c2csc(Nc3ccccc3)n2)cc1)c1cc([N+](=O)[O-])cc(C(F)(F)F)c1	0.59µM*	2%	26%	?	0.47µM*
Cc1nc(C)c(C(=O)OCC(=O)NCc2ccccc2Cl)s1	·	·	19%	·	·
O=[N+]([O-])c1cccc(COc2ncnc3cc([N+](=O)[O-])ccc23)c1	?	1%	-6%	-2%	?
O=C(Cc1c[nH]c2ccccc12)N[C@@H](Cc1c[nH]c2ccccc12)C(=O)O	45%	-1%	3%	-3%	18%
CCN(CCCNC(=O)CN(C)S(=O)(=O)c1cccc2nsnc12)c1ccccc1	?	-1%	11%	-12%	12µM*
COc1cc(C(=O)NCCC(=O)NC2CCCCC2)cc(OC)c1OC	-1%	-3%	13%	0%	9.3µM*
CSCC[C@@H](C(=O)NCCCCCCCCCCC(=O)N1CCN(C(=O)OC(C)(C)C)CC1)n1cc(CCO)nn1	5.2µM*	-2%	4%	·	1.9µM*
Cc1nc(N2CCCCCC2)c2ccccc2n1	-21%	?	-15%	-7%	?
COc1ccc(S(=O)(=O)n2ccc(C(C)Oc3ccc(-c4ccccc4)c(F)c3)n2)cc1 (stereo unspecified)	13µM*	-2%	-11%	7%	17µM*
CCCc1nc(NCc2ccccc2)c(C#N)c2c1CCCC2	6.6µM*	2%	11%	-8%	?
COc1ccc(OC)c(C(=O)NC(CC(N)=O)c2ccc(N3CCN(c4ccccn4)CC3)c([N+](=O)[O-])c2)c1 (stereo unspecified)	33%	-2%	-1%	-7%	8%
COCCN(C(=O)Cc1cccs1)C(C(=O)NC1CCCC1)c1ccc(OC)c(OC)c1 (stereo unspecified)	-28%	0%	9%	2%	19%
CCOC(=O)c1oc2ccccc2c1NC(=O)c1ccccc1OC	2%	-9%	1%	-16%	0%
CCOC(=O)C1C(c2cccc([N+](=O)[O-])c2)C2C(=O)NN=C2CC1(C)O (stereo unspecified)	5%	-4%	-4%	·	20%
COc1ccc(NC(=O)c2ccc(Cl)c(S(=O)(=O)N3CC(C)OC(C)C3)c2)cn1 (stereo unspecified)	8.3µM*	1%	-7%	·	10µM*
Cc1ccc2cc(C(c3nnnn3Cc3ccccc3)N3CCc4ccccc43)c(=O)[nH]c2c1C (stereo unspecified)	10µM*	-1%	6%	3%	·
COC(=O)c1cc(=O)n(CCc2ccccc2)c(=Nc2ccc(F)cc2)s1	?	-12%	-9%	-2%	4.1µM*
N=C1c2ccccc2CN1NC(=O)C1CC1	0%	8%	3%	0%	-1%
CCN1C(=NCCc2c[nH]c3ccccc23)N[C@@H](c2ccccc2)C(C(=O)OC)=C1C	13µM*	14%	·	-2%	1%
COc1ccccc1NC(=O)CSc1nc(O)cc(=O)n1C	-17%	2%	19%	?	·
CCN1C(=O)[C@H]2[C@@H](c3ccc(-c4ccc(Cl)c(Cl)c4)c(OC)c3)N[C@@](C)(C(=O)OC)[C@H]2C1=O	2.1µM*	0%	-7%	·	0.93µM*
CCOc1ccc(N2C(=O)CC(SCc3nc4ccccc4[nH]3)C2=O)cc1 (stereo unspecified)	?	-7%	10µM*	3%	?
SMILES	Pf growth 48h	SARS PLpro yeast	RE007 growth inh	NS1 function inh	Pf growth 96h
COCc1c(CCl)cnc(C)c1O	-26%	-2%	16%	-4%	9.3µM*
CCOC(=O)CC1(C)Sc2ccccc2N1S(=O)(=O)c1ccc(C)cc1 (stereo unspecified)	·	·	-2%	·	·
CC1(c2ccc([N+](=O)[O-])cc2)NC(=O)N(CC(=O)Nc2cccnc2Cl)C1=O (stereo unspecified)	4%	0%	-16%	·	12µM*
CC(C)CCN1CCN(Cc2ccon2)CC1CCO (stereo unspecified)	27%	0%	-5%	2%	4%
COc1ccc(OCc2nnc(SCC(=O)c3ccccc3)o2)cc1	-2%	-1%	-20%	-8%	46%
CCCN1CCc2c(sc(NC(=O)c3ccc(S(=O)(=O)N4CCN(C(=O)OCC)CC4)cc3)c2C(N)=O)C1	10µM*	0%	2%	22%	?
COc1cc(NC(=O)Cn2cnc3c(NCc4ccccc4)ncnc32)cc(OC)c1OC	·	-5%	2%	·	·
Cc1cc(C)nc(NN=C2CCCC2)n1	12µM*	10%	5%	6%	?
Cc1cc(=O)oc(C)c1C(=O)N1CCc2c([nH]c3ccccc23)C1C(C)C (stereo unspecified)	·	-4%	2%	-23%	12µM*
NC(=O)NC(=O)CSc1nnc(-c2ccco2)n1Cc1ccccc1	5%	0%	-7%	-5%	36%
Cn1c(=NC(=O)c2ccco2)sc2ccccc21	63%	-1%	-12%	-43%	116%
O=C(COC(=O)c1ccc(O)cc1)NCc1ccc2c(c1)OCO2	5%	1%	4%	·	?
CCOC(=O)N1CCN(C(=O)c2ccc3c(=O)n(CC4CCCO4)c(=S)[nH]c3c2)CC1 (stereo unspecified)	4%	-1%	7%	0%	?
c1ccc(N2CCN(c3c4c(nc5ncnn35)CCC4)CC2)cc1	13%	1%	-18%	-11%	?
CC(=O)N1CCN(c2ccccc2NC(=O)COc2ccc(Br)cc2)CC1	?	-6%	-12%	-14%	4.7µM*
c1ccc(CCCCc2ccccn2)cc1	·	·	5%	·	·
COc1ccc(N(C(=O)c2ccc(S(=O)(=O)N3CCCC3)cc2)C2C=CS(=O)(=O)C2)cc1 (stereo unspecified)	8%	-3%	0%	0%	0%
O=C(O)c1ccccc1C(=O)Nn1cnnc1	-7%	0%	3%	8%	5%
Cc1cccn2cc(-c3ccc(S(=O)(=O)N4CCOCC4)cc3)nc12	-23%	4%	-7%	-15%	-26%
CC1(C)Cc2c(cnn2-c2ccc(F)cc2)C(NC(=O)CCN2CCCCC2=O)C1 (stereo unspecified)	-1%	1%	-21%	12%	?
COc1ccc(Cl)cc1N(CC(=O)N1CCCC1)S(=O)(=O)c1ccc(C)cc1	-28%	0%	-9%	6%	?
Cc1cc(Nc2cccc(F)c2)n2nc(C)nc2n1	?	25%	-10%	0%	9.3µM*
CCC(c1nnnn1CCOC)N1CCN(c2cccc(C(F)(F)F)c2)CC1 (stereo unspecified)	?	0%	9%	?	2.3µM*
COc1ccccc1Nc1nc(-c2ccccc2O)nc2ccccc12	?	3%	-14%	5%	?
CN(C)[C@H]1CCN([C@H]2CS(=O)(=O)N[C@@H]2COCc2ccccc2)C1	·	·	23%	·	·
